In PubChem BioAssay (Tox21):
Results filed as inconclusive are left out. Calls of active or inactive are those of the source. Unless noted, calls follow the shape of the dose curve; as a rule, active = well fitted curve in the direction sought with a large enough effect in the repeat runs; inconclusive = weak or mixed curves; inactive = no such curve, though single readings can be large; an effect the other way counts as inactive or inconclusive.

Key:
[1] = qHTS assay for small molecule agonists of the p53 signaling pathway (AID 651631; calls by dose curve; also: nearly all actives have a fitted effect of over 15% in size; also: potency is read from the fitted curve at half-maximal effect); conditions: HCT-116 p53RE-bla reporter, beta-lactamase FRET ratio, 16 h; series mostly up to 73.3 µM
Method in brief: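 Fluorescence intensity from cleaved LiveBLAzer B/G substrate (2 h, room temperature) served as the signal. Beforehand, HCT-116 reporter cells bearing p53 response elements were treated 16 h at 37 °C with DMSO-dissolved compounds.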

[2] = qHTS assay for small molecules that induce genotoxicity in human embryonic kidney cells expressing luciferase-tagged ATAD5 (AID 651632); conditions: HEK293T ATAD5-luciferase induction, 16 h; series mostly up to 83.3 µM; also: nearly all actives have a fitted effect of over 15% in size
Method in brief: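 Cells were seeded at 2,000 per well, dosed with compound, and incubated 16 hr at 37C in 5% CO2. Luciferase activity was then quantified after a 30 min room-temperature incubation with Amplite.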

[3] = qHTS assay for small molecule agonists of the p53 signaling pathway - cell viability (AID 651633; calls by dose curve; also: nearly all actives have a fitted effect of over 30% in size; also: potency is read from the fitted curve at half-maximal effect); conditions: p53RE-bla HCT-116 viability, ATP luminescence, 16 h; series mostly up to 83.3 µM
Method in brief: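 p53RE-bla cells were treated with compound for 16 hours at 37 C. Cytotoxicity was then measured as CellTiter-Glo luminescence after 30 min at room temperature.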

[4] = qHTS assay for small molecules that induce genotoxicity in human embryonic kidney cells expressing luciferase-tagged ATAD5 - cell viability (AID 651634; calls by dose curve; also: nearly all actives have a fitted effect of over 25% in size); conditions: HEK293T ATAD5-luc cells viability, CellTiter-Fluor, 15.5 h; series mostly up to 83.3 µM
Method in brief: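 Cells (HEK293T, luciferase-tagged ATAD5) are seeded at 2,000 per well, dosed with compound or DMSO vehicle, and incubated 15.5 hr at 37C and 5% CO2. CellTiter-Fluor is added for 30 min before fluorescence is measured.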

[5] = qHTS assay for small molecule disruptors of the mitochondrial membrane potential - cell viability (AID 720634; calls by dose curve;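 also: human HepG2 liver cancer cells; nearly all actives have a fitted effect of over 20% in size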); conditions: HepG2 viability, ATP luminescence (CellTiter-Glo), 1 h; series mostly up to 83.2 µM
Method in brief: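 Cytotoxicity was measured by ATP quantitation in HepG2 wells that had first been treated with compound for 1 hr and stained with m-MPI dye; CellTiter-Glo incubation was 30 min at room temperature.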

[6] = qHTS assay for small molecule disruptors of the mitochondrial membrane potential (AID 720635); conditions: HepG2 mitochondrial membrane potential, Mito-MPS dye ratio; series mostly up to 83.2 µM
Method in brief: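 HepG2 cells exposed to compound 1 hr at 37C, then Mito-MPS dye 30 min. Ratio read of aggregate (540/590 nm) versus monomer (490/535 nm) fluorescence.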

[7] = qHTS assay to test for compound auto fluorescence at 590 nm (red) in HepG2 cells (AID 720674); conditions: HepG2 autofluorescence, red 540/590 nm, 1 h; series mostly up to 91.3 µM
Method in brief: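 Fluorescence at 590 nm emission following 540 nm excitation was recorded from HepG2 wells one hour after compound transfer, with DMSO-only wells as vehicle and Rose Bengal sodium equivalency as the scale.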

[8] = qHTS assay to test for compound auto fluorescence at 535 nm (green) in HepG2 cells (AID 720675); conditions: green autofluorescence 485/535 nm, 1 h; series mostly up to 91.3 µM
[9] = qHTS assay to test for compound auto fluorescence at 590 nm (red) in HEK293 cells (AID 720679); conditions: red autofluorescence 540/590 nm; series mostly up to 91.3 µM
Method in brief: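 HEK293 cells (2,000/well, medium with 10% dialyzed FBS) attached for 4-5 hr at 37C, received 23 nL compound and were incubated overnight at 37C, 5% CO2. Red fluorescence was then read at 540/590nm Ex/Em, referenced to Rose Bengal sodium.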

[10] = qHTS assay to test for compound auto fluorescence at 535 nm (green) in HEK293 cells (AID 720680); conditions: green autofluorescence 485/535 nm; series mostly up to 91.3 µM
[11] = qHTS assay to test for compound auto fluorescence at 460 nm (blue) in HEK293 cell free culture (AID 720681); conditions: cell-free medium, autofluorescence 405/460 nm (blue); series mostly up to 91.3 µM
Method in brief: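 Compounds were added to cell-free DMEM with 10% FBS and fluorescence read directly. The blue channel used 405 nm excitation and 460 nm emission, with triamterene as the reference fluorophore.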

[12] = qHTS assay to test for compound auto fluorescence at 535 nm (green) in HEK293 cell free culture (AID 720682); conditions: cell-free medium, green autofluorescence 485/535 nm, active compounds read high; series mostly up to 91.3 µM
Method in brief: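 Intrinsic compound fluorescence is measured in culture medium containing 10% FBS, with excitation at 485 nm and detection at 535 nm, referenced to fluorescein.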

[13] = qHTS assay to test for compound auto fluorescence at 590 nm (red) in HEK293 cell free culture (AID 720683); conditions: cell-free medium autofluorescence, Ex540/Em590 red; series mostly up to 91.3 µM
Method in brief: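 Cell-free wells of DMEM with 10% FBS received compound, and intrinsic fluorescence was read at excitation/emission 540/590 nm. Values expressed as equivalence to Rose Bengal sodium.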

[14] = qHTS assay to test for compound auto fluorescence at 590 nm (red) in HepG2 cell free culture (AID 720684); conditions: cell-free medium autofluorescence, red 540/590 nm; series mostly up to 91.3 µM
Method in brief: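 Rose Bengal sodium served as the reference for red signal. Test compounds were dispensed into serum-containing MEM (10% FBS) without cells, and plates were read at 540/590 nm.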

[15] = qHTS assay to test for compound auto fluorescence at 535 nm (green) in HepG2 cell free culture (AID 720686); conditions: Cell-free medium, green autofluorescence 485/535 nm; series mostly up to 91.3 µM
[16] = qHTS assay to test for compound auto fluorescence at 460 nm (blue) in HepG2 cells (AID 720687); conditions: autofluorescence 405/460 nm, 1 h; series mostly up to 91.3 µM
Method in brief: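 HepG2 cells in MEM with 10% FBS, attached overnight at 37 C, were exposed to compound or DMSO for 1 hr at 37 C, 5% CO2. Blue fluorescence was read at 405/460 nm, with triamterene as reference fluorophore.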

[17] = biological target: Glucocorticoid receptor (Homo sapiens) (UniProt P04150); experiment: qHTS assay to identify small molecule antagonists of the glucocorticoid receptor (GR) signaling pathway (AID 720692; active = well fitted inhibition curve with a large enough effect in the signal ratio in the repeat runs, not every such curve was filed as active; the % refers to the signal ratio); conditions: GR-bla HeLa, beta-lactamase FRET ratio, dexamethasone-stimulated, 18 h; series mostly up to 58.5 µM
Glucocorticoid receptor (Homo sapiens), sequence (P04150 whole entry, looked up): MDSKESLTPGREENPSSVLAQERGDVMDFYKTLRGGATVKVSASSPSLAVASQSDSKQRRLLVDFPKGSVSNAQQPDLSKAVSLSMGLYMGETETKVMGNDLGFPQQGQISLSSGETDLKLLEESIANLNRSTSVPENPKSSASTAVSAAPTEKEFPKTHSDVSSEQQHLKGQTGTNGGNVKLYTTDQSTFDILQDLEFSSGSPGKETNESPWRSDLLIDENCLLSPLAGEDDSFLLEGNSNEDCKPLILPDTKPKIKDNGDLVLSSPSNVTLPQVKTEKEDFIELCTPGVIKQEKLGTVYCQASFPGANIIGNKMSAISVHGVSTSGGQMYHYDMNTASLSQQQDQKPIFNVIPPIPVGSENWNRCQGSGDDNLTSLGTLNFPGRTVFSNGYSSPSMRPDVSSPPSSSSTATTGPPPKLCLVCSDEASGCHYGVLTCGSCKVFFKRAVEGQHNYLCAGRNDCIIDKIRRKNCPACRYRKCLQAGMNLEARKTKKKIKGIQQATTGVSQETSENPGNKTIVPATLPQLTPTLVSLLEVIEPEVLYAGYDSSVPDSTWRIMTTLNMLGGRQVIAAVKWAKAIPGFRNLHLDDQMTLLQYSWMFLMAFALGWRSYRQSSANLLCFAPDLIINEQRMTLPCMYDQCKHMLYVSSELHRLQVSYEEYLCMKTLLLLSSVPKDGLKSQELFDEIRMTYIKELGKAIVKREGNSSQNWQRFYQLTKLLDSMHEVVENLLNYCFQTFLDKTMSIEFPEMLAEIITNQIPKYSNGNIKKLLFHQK
Method in brief: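 Antagonism was scored as loss of dexamethasone-driven (5 nM final) reporter signal in HeLa cells bearing a glucocorticoid response element–beta-lactamase construct, after 18 h compound exposure at 37 C and 2 h FRET substrate loading.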

[18] = qHTS assay to test for compound auto fluorescence at 460 nm (blue) in HEK293 cells (AID 720678); conditions: blue autofluorescence 405/460 nm; series mostly up to 91.3 µM
Method in brief: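 HEK293 cells (2,000 per well, medium with 10% dialyzed FBS) attached for 4-5 hr at 37C, then received compound and stood overnight at 37C, 5% CO2. Blue fluorescence was read at Ex/Em 405/460 nm and expressed relative to triamterene.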

[19] = qHTS assay to test for compound auto fluorescence at 460 nm (blue) in HepG2 cell free culture (AID 720685); conditions: Cell-free culture medium, blue autofluorescence 405/460 nm; series mostly up to 91.3 µM
Method in brief: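 Cell-free plates of MEM plus 10% FBS received 23 nL compound or DMSO vehicle; blue-channel (405/460 nm) intensity scored against triamterene as reference fluorophore.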

[20] = biological target: Glucocorticoid receptor (Homo sapiens) (UniProt P04150); experiment: qHTS assay to identify small molecule agonists of the glucocorticoid receptor (GR) signaling pathway (AID 720691; active = well fitted activation curve with a large enough effect in the signal ratio in the repeat runs, not every such curve was filed as active; the % refers to the signal ratio); conditions: GR-bla HeLa, beta-lactamase reporter ratio, 18 h; series mostly up to 62.4 µM
Method in brief: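 Steps: seed GR-bla HeLa cells, incubate 4 h at 37 C/5% CO2; pin-transfer DMSO-dissolved compounds; incubate 18 h at 37 C; add LiveBLAzer B/G FRET substrate; after 2 h at room temperature, measure fluorescence.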
% is scaled to controls: 0 for no effect and ±100 for the full control effect.

Cc1ccc2nc(N)[nH]c(=O)c2c1Sc1ccncc1
active: Potency [1] 2.66 µM | Potency [3] 1.88 µM
inactive: Potency [2] | Potency [4] | outcome [5] | Potency [6] | outcome [7] | outcome [8] | outcome [9] | outcome [10] | Potency [11] | outcome [12] | outcome [13] | outcome [14] | outcome [15] | Potency [16]

CC(=O)OCC(C)C
inactive: Potency [1] | Potency [2] | Potency [3] | Potency [4] | outcome [5] | Potency [6] | outcome [7] | outcome [8] | outcome [9] | outcome [10] | Potency [11] | outcome [12] | outcome [13] | outcome [14] | outcome [15] | Potency [16] | Potency [17]

CC(C)C(=O)OCCOc1ccccc1
inactive: Potency [1] | Potency [2] | Potency [3] | Potency [4] | outcome [5] | Potency [6] | outcome [7] | outcome [8] | Potency [18] | outcome [9] | Potency [11] | outcome [12] | outcome [13] | outcome [14] | Potency [19] | outcome [15] | Potency [16] | Potency [20] | Potency [17]

CCC1CCC(CCC(=O)O)C1 (stereo not drawn)
inactive: Potency [1] | Potency [2] | Potency [3] | Potency [4] | outcome [5] | Potency [6] | outcome [7] | outcome [8] | Potency [18] | outcome [9] | outcome [10] | outcome [12] | outcome [13] | outcome [14] | Potency [19] | outcome [15] | Potency [16] | Potency [20]

Nc1ccn([C@H]2CS[C@@H](CO)O2)c(=O)n1
inactive: Potency [1] | Potency [2] | Potency [3] | Potency [4] | outcome [5] | Potency [6] | outcome [7] | outcome [8] | Potency [18] | outcome [9] | outcome [10] | Potency [11] | outcome [12] | outcome [13] | outcome [14] | Potency [19] | Potency [16] | Potency [20]

CC(C)(O)c1coc(S(=O)(=O)NC(=O)Nc2c3c(cc4c2CCC4)CCC3)c1
inactive: Potency [1] | Potency [2] | Potency [3] | Potency [4] | outcome [5] | Potency [6] | outcome [7] | outcome [8] | Potency [18] | outcome [9] | outcome [10] | Potency [11] | outcome [12] | outcome [13] | outcome [14] | Potency [19] | outcome [15] | Potency [16] | Potency [20]

C=CC(=O)O
inactive: Potency [1] | Potency [2] | Potency [3] | Potency [4] | outcome [5] | Potency [6] | outcome [7] | outcome [8] | Potency [18] | outcome [10] | outcome [12] | outcome [13] | outcome [14] | Potency [19] | outcome [15] | Potency [16] | Potency [20]

O=C(O)c1cccc(Oc2ccccc2)c1
inactive: Potency [1] | Potency [2] | Potency [3] | Potency [4] | outcome [5] | Potency [6] | outcome [7] | outcome [8] | Potency [18] | outcome [9] | outcome [10] | outcome [12] | outcome [13] | outcome [14] | Potency [19] | outcome [15] | Potency [16] | Potency [20] | Potency [17]

CC(C)Cc1ccc(CC(=O)O)cc1
inactive: Potency [1] | Potency [2] | Potency [3] | Potency [4] | outcome [5] | Potency [6] | outcome [7] | outcome [8] | Potency [18] | outcome [9] | outcome [10] | outcome [12] | outcome [13] | outcome [14] | Potency [19] | outcome [15] | Potency [16] | Potency [20] | Potency [17]

CCCCCCCCCCCCCCN(C)C
inactive: Potency [1] | Potency [2] | Potency [3] | Potency [4] | outcome [5] | Potency [6] | fluorescence, relative to Rose Bengal [7] 0.132% [at 18.6 µM] | fluorescence, % of fluorescein control [8] 0.0291% [at 18.6 µM] | fluorescence, % of triamterene [18] -0.142% [at 18.6 µM] | fluorescence, % of fluorescent control [9] 0.0361% [at 18.6 µM] | fluorescence, % of fluorescent control [11] 0.0125% [at 18.6 µM] | activity change [12] -0.0109% [at 18.6 µM] | fluorescence, % of fluorescent control [13] -0.0109% [at 18.6 µM] | fluorescence, % of Rose Bengal [14] -0.054% [at 18.6 µM] | fluorescence, % of fluorescent control [19] -0.025% [at 18.6 µM] | fluorescence, % of fluorescein control [15] -0.0531% [at 18.6 µM] | fluorescence, % of fluorescent control [16] -0.0432% [at 18.6 µM] | Potency [20] | Potency [17]

Cc1cn([C@H]2C[C@H](F)[C@@H](CO)O2)c(=O)[nH]c1=O
inactive: Potency [1] | Potency [2] | Potency [3] | Potency [4] | outcome [5] | Potency [6] | outcome [7] | outcome [8] | Potency [18] | outcome [10] | Potency [11] | outcome [12] | outcome [13] | outcome [14] | Potency [19] | outcome [15] | Potency [16] | Potency [20] | Potency [17]

C=C(C)c1ccccc1
inactive: Potency [1] | Potency [2] | Potency [3] | Potency [4] | outcome [5] | Potency [6] | outcome [7] | outcome [8] | Potency [18] | outcome [10] | outcome [12] | outcome [13] | outcome [14] | Potency [19] | Potency [16]

CC(C)c1ccc(C#N)cc1
inactive: Potency [1] | Potency [2] | Potency [3] | Potency [4] | outcome [5] | Potency [6] | outcome [7] | outcome [8] | Potency [18] | outcome [9] | outcome [10] | Potency [11] | outcome [12] | outcome [14] | Potency [19] | outcome [15] | Potency [16] | Potency [20] | Potency [17]

CC(=O)c1ccc[nH]1
inactive: Potency [1] | Potency [2] | Potency [3] | Potency [4] | outcome [5] | Potency [6] | outcome [7] | outcome [8] | Potency [18] | outcome [9] | outcome [10] | outcome [12] | outcome [13] | outcome [14] | Potency [19] | outcome [15] | Potency [16] | Potency [20] | Potency [17]
